Source: PubChem BioAssay (EPA / NIEHS)
The source made the active and inactive calls. Rule for the calls: active = hit-call score of the fitted dose curve at least 0.9, where 1 is the maximum; inactive = score below 0.9.

Assay: ATG_AP_1_CIS: Attagene CIS-FACTORIAL HepG2 Assay for human Activator Protein 1 (AP-1) (AID 2282931)
Conditions: HepG2 Attagene cis-factorial AP-1 reporter mRNA; actives raise or lower the signal
Description: ATG_CIS is a cell-based, multiplexed-readout assay that uses HepG2, a human liver cell line, with measurements taken at 24 hours after chemical dosing in a 24-well plate.ATG_AP_1_CIS is one of 52 assay component(s) measured or calculated from the ATG_CIS assay. It is designed to make measurements of mRNA induction, a form of inducible reporter, as detected with fluorescence intensity signals by Reverse transcription polymerase chain reaction (RT-PCR) and Capillary electrophoresis technology.Data from the assay component ATG_AP_1_CIS was analyzed into 1 assay endpoint. This assay endpoint, ATG_AP_1_CIS, was analyzed with bidirectional fitting relative to DMSO as the negative control and baseline of activity. Using a type of inducible reporter, measures of mRNA for gain or loss-of-signal activity can be used to understand the reporter gene at the transcription factor-level as they relate to the gene FOS and JUN. Furthermore, this assay endpoint can be referred to as a primary readout, because this assay has produced multiple assay endpoints where this one serves a reporter gene function. To generalize the intended target to other relatable targets, this assay endpoint is annotated to the dna binding intended target family, where the subfamily is basic leucine zipper.
Human liver HepG2 cells are transiently transfected with multiple reporter transcription units (MRTUs) in 6-well plates using FuGene 6 reagent (Roche; 3 ml FuGene/1 mg DNA). The MRTU constructs are regulated by a cis-regulating element (promoter). […] A major difference between the CIS and TRANS system is that in CIS activities of endogenous TFs are measured, whereas the TRANS assay evaluates changes in activities of exogenous, chimeric NR-Gal4 proteins. […] At the end of 24 hour incubation, total RNA was isolated using TriZol reagent (Invitrogen). The isolated RNA is then reverse-transcribed using oligo(dT) primer and Mo-MLV reverse transcriptase (Invitrogen) with DNAse I (Ambion) treatment for 30 min. The one-tenth of the produced cDNA was amplified by PCR using Taq DNA polymerase (Invitrogen) and two reporter sequence-specific primers. The PCR products were fluorescently labeled by primer extension with 6-arboxyfluorescein (6-FAM) 5'-labeled reporter sequence-specific primer (2 min at 95 C, 20 s at 68 C and 10 min at 72 C) and these products were digested with 5U of HpaI (New England Biolabs) for 2h at 37 C. The fragments were purified using Qiaquick PCR columns (Qiagen), analyzed on an ABI 3130xL genetic analyzer (Applied Biosystems) with peak positions identified by using a set of X-rhodamine (ROX)-labeled MapMarker1000 molecular weight standards (BioVentures). The raw capillary electrophoresis data was processed using Attagraph software (Attagene).
For `CCC(C)C(=O)OC` (stereo not given), the outcome was “inactive”. With `COc1ccc(C(=O)c2ccccc2)c(O)c1` the AC50 was 168 µM (active). For `CC(=O)OCC=C(C)C`, the outcome was “inactive”. For `CCOC(=O)/C=C\C(=O)OCC`, the AC50 was 50.5 µM (active). With `O=C1c2ccccc2C(=O)c2cc(S(=O)(=O)O)ccc21` the outcome was “inactive”. With `C=CC(=O)O[C@H]1C[C@@H]2CC[C@@]1(C)C2(C)C` the AC50 was 75.3 µM (active). In the case of `CCCCCCCO`, the outcome is reported as “inactive”. In the case of `CC1(C)[C@@H]2CC[C@@]1(C)C(=O)C2`, the outcome is reported as “inactive”. With `C=C(C)OC(C)=O` the outcome was “inactive”. For `CCN(CC)c1cccc(C)c1`, the outcome was “inactive”. With `CC1=CC(C)C(C=O)CC1` (stereo not given) the outcome was “inactive”. In the case of `CCC[Si](OC)(OC)OC`, the outcome is reported as “inactive”. In the case of `CC(C)C(=O)OCCOc1ccccc1`, the outcome is reported as “inactive”. For `CC(C)(CO)C(O)C(=O)NCCCO` (stereo not given), the outcome was “inactive”. With `C=C[Si](OCCOC)(OCCOC)OCCOC` the outcome was “inactive”. With `C=C(C)C1CC=C(C)C(OC(C)=O)C1` (stereo not given) the outcome was “inactive”. For `Nc1cccc(N)n1`, the outcome was “inactive”. In the case of `C=CC(=O)NCOCCCC`, the outcome is reported as “inactive”. In the case of `O=S(=O)(O)c1ccc(Nc2nc(Nc3ccc(C=Cc4ccc(Nc5nc(Nc6ccc(S(=O)(=O)O)cc6)nc(N(CCO)CCO)n5)cc4S(=O)(=O)O)c(S(=O)(=O)O)c3)nc(N(CCO)CCO)n2)cc1`, the outcome is reported as “inactive”. For `CCCCCCCOC(=O)c1ccc(O)cc1`, the outcome was “inactive”. For `CC(C)C(=O)OCCc1ccccc1`, the outcome was “inactive”. With `CC(=O)CCC1=C(C)CCCC1(C)C` the outcome was “inactive”. In the case of `O=C(Oc1ccccc1)c1ccccc1O`, the outcome is reported as “inactive”. With `COC(C=C(C)CCC=C(C)C)OC` the AC50 was 146 µM (active). In the case of `CC(Cl)COP(=O)(OCC(C)Cl)OCC(C)Cl` (stereo not given), the outcome is reported as “inactive”. For `Cc1cc(C)n(CO)n1`, the outcome was “inactive”. With `O=C(Cl)c1c(Cl)c(Cl)c(C(=O)Cl)c(Cl)c1Cl` the outcome was “inactive”. With `CCCCNS(=O)(=O)c1ccc(C)cc1` the outcome was “inactive”. In the case of `CC1(C)C(=O)N(CO)C(=O)N1CO`, the outcome is reported as “inactive”. With `O=C(O)c1ccc2c(c1)C(=O)OC2=O` the outcome was “inactive”. In the case of `CC1(C)CC(O)CC(C)(C)N1[O]`, the AC50 is reported as 26.6 µM (active). For `CC1=NN(c2ccc(S(=O)(=O)O)cc2)C(=O)C1N=Nc1ccccc1` (stereo not given), the outcome was “inactive”. In the case of `O=C(OCCc1ccccc1)c1ccccc1`, the outcome is reported as “inactive”. In the case of `C=CC(=O)OCCCCCCOC(=O)C=C`, the outcome is reported as “inactive”. With `CCOC(=O)c1ccccc1C` the outcome was “inactive”. In the case of `C=Cc1cccc(C)c1`, the AC50 is reported as 31.9 µM (active). With `C=CC(=O)OCC(C)OCC(C)OCC(C)OC(=O)C=C` (stereo not given) the AC50 was 73.4 µM (active). For `CC(C)(c1ccccc1)c1ccc(Nc2ccc(C(C)(C)c3ccccc3)cc2)cc1`, the outcome was “inactive”. With `CN(C)Cc1cc(CN(C)C)c(O)c(CN(C)C)c1` the outcome was “inactive”. With `C=C(C)C(=O)OCCCCCCCCCCCC` the outcome was “inactive”.
